According to PubChem BioAssay (EPA / NIEHS):
Values joined by “and” are separate entries in the source; they are usually repeats but may differ in a detail not shown here. Identical values can stand only once. Inconclusive results are not listed. The source holds several records for some structures; these can differ, active in one and inactive in another. Active and inactive are the calls of the source. How the source made its calls: active means hit-call score of the fitted dose curve at least 0.9, where 1 is the maximum; inconclusive means response in the unintended direction; inactive means score below 0.9.

Test system: not listed separately
Test: TOX21_p53_BLA_p4_viability: Viability Assessment in the Tox21 HCT-116 p53 Agonism Beta-lactamase Assay, Phase 4 (AID 2283597);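 further: hits lower the luminescence signal meaning cytotoxicity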
Outline: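 Following a 16 h exposure at 37C, the treated HCT116 wells were first read for the FRET ratio. They were then lysed with CellTiter-Glo, and ATP luminescence was recorded after 30 min at room temperature.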

| SMILES | AC50 | outcome |
| --- | --- | --- |
| Cc1ccc(C(=O)c2cc(O)c(O)c([N+](=O)[O-])c2)cc1 | 46.1 µM (active) | inactive |
| O=C(Cl)c1cccc(C(=O)Cl)c1 |  | inactive |
| CCCCCCCCCCCCN | 62.2 µM (active) |  |
| Cc1ccc(O)c(C(C)(C)C)c1 | 46.1 µM (active) and 52.5 µM (active) |  |
| CCn1c2ccccc2c2cc(N)ccc21 |  | inactive |
| CNCCCC12CCC(c3ccccc31)c1ccccc12 | 62.7 µM (active) and 36.6 µM (active) |  |
| BrC1CCC(Br)C(Br)CCC(Br)C(Br)CCC1Br (configuration not stated) | 40.1 µM (active) and 19.6 µM (active) |  |

Molecular target: Cellular tumor antigen p53 (Homo sapiens) (UniProt P04637)
Sequence (P04637 whole entry, looked up): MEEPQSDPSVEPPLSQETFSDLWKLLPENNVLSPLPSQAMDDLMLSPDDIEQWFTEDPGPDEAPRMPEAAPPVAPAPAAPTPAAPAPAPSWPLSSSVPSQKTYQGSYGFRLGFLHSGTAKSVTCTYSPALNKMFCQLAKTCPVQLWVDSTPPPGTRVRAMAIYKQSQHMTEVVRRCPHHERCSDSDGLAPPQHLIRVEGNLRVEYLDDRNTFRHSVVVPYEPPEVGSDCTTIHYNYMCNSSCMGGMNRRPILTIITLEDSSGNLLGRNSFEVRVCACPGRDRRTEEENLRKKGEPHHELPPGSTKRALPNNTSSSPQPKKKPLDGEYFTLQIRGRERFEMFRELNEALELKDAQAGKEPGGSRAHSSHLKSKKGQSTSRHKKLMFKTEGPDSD
Test: TOX21_p53_BLA_p5_ratio: Tox21 HCT-116 p53 Agonism Beta-lactamase Assay, Ratio, Phase 5 (AID 2283599)
Outline: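 HCT-116 cells carrying a p53-inducible beta-lactamase reporter were seeded at 4000 cells/well and dosed after 5 h with compound in DMSO (217-fold dilution). After 16 h at 37C, CCF4-AM substrate was added for 2 h, and the 460/530 nm emission ratio was scored as gain-of-signal versus DMSO.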

| SMILES | AC50 | outcome |
| --- | --- | --- |
| O=C1OC2(c3cc(Br)c(O)c(Br)c3Oc3c2cc(Br)c(O)c3Br)c2c(Cl)c(Cl)c(Cl)c(Cl)c21 | 50.2 µM (active) | inactive |
| O=C1c2ccccc2C(=O)N1SC1CCCCC1 | 44.8 µM (active) | inactive |
| Cc1ccc(C(=O)c2cc(O)c(O)c([N+](=O)[O-])c2)cc1 | 71.3 µM (active) | inactive |
| O=C(Cl)c1cccc(C(=O)Cl)c1 |  | inactive |
| CCCCC/C=C/C=C/C=O |  | inactive |
| CCCCCCCCCCCCN | 83.1 µM (active) | inactive |
| Cc1ccc(O)c(C(C)(C)C)c1 | 60.5 µM (active) and 67.9 µM (active) |  |
| CNCCCC12CCC(c3ccccc31)c1ccccc12 | 90.1 µM (active) | inactive |
| BrC1CCC(Br)C(Br)CCC(Br)C(Br)CCC1Br (configuration not stated) |  | inactive |

Test system: not listed separately
Test: TOX21_p53_BLA_p5_viability: Viability Assessment in the Tox21 HCT-116 p53 Agonism Beta-lactamase Assay, Phase 5 (AID 2283600)
Outline: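 After the 460/530 nm beta-lactamase measurement, the wells received an ATP-detection luciferase reagent; signal was read 30 min later at RT. Compound treatment lasted 16 h on cells pre-incubated 5 h post-seeding.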

| SMILES | outcome | AC50 |
| --- | --- | --- |
| O=C1OC2(c3cc(Br)c(O)c(Br)c3Oc3c2cc(Br)c(O)c3Br)c2c(Cl)c(Cl)c(Cl)c(Cl)c21 | inactive |  |
| O=C1c2ccccc2C(=O)N1SC1CCCCC1 | inactive |  |
| Cc1ccc(C(=O)c2cc(O)c(O)c([N+](=O)[O-])c2)cc1 | inactive |  |
| CC(CN1c2ccccc2Sc2ccccc21)N(C)C (configuration not stated) |  | 39.8 µM (active) |
| O=C(Cl)c1cccc(C(=O)Cl)c1 | inactive |  |
| CCCCC/C=C/C=C/C=O | inactive |  |
| c1ccc2c(c1)c1cccc3ccc4cccc2c4c31 | inactive |  |
| CCCCCCCCCCCCN | inactive | 84.5 µM (active) |
| Cc1ccc(O)c(C(C)(C)C)c1 | inactive | 42.9 µM (active) |
| CCn1c2ccccc2c2cc(N)ccc21 | inactive |  |
| CNCCCC12CCC(c3ccccc31)c1ccccc12 | inactive | 70.2 µM (active) |
| BrC1CCC(Br)C(Br)CCC(Br)C(Br)CCC1Br (configuration not stated) | inactive |  |
